Only a selection was taken, and hits are over-represented in it overall.
Dicer processing: blocks human Dicer maturation of pre-miR-21. AID 1347074. Q9UPY3. z-score at 25 µM. cat-ELCCA pre-miR-21 Dicer processing, chemiluminescence; active compounds read high. hit rate 6% among 47,000; in the data active means z-score above about 3, passing the limit was not always enough;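 further: plate controls were vehicle for no effect and no enzyme for full effect; higher signal means more uncleaved substrate so more Dicer inhibition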
Active calls of the source: *.

SMILES | Dicer processing
COc1cc(C2Nc3ccccc3NC3=C2C(=O)CC(c2ccc4c(c2)OCO4)C3)ccc1OC(C)=O (stereo unspecified) | 1.4
COc1ccc(C2CC(C(F)(F)F)n3ncc(C(=O)NCC4CCCO4)c3N2)cc1OC (stereo unspecified) | -0.63
CC(C)(C)OC(=O)NC(Cc1ccccc1)C(=O)NCc1ccccc1 (stereo unspecified) | 4.6*
Cc1cc(O)ccc1Nc1nc(-c2cccnc2)cs1 | 1.9
CCOc1cc(C2C(C(=O)OCCc3ccccc3)=C(C)NC3=C2C(=O)CCC3)cc(Cl)c1O (stereo unspecified) | 1.1
Cc1ccc(C)c(-c2nc3ccc(N)cc3[nH]2)c1 | 3
CCCCc1c(O)nc(SCCN(C)C)n(-c2ccccc2)c1=O | 0.39
CCOC(=O)C1=NOC2C(=O)N(c3ccc(Cl)cc3)C(=O)C12 (stereo unspecified) | 3.7*
COCCOC(=O)c1c(C)oc2ccc(OC(=O)c3ccco3)cc12 | 1.3
COc1ccc(-c2nc(-c3cc4cc(C)ccc4[nH]c3=O)no2)cc1OC | -0.57
Cc1nn(-c2ccc(F)cc2)c(=O)c2noc(C)c12 | 1
COc1ccc(/C=N/NC(=S)NN)cc1 | -7.3
CCN1C(=O)C(NC(C)=O)c2cc(Cl)ccc21 (stereo unspecified) | -0.2
Oc1cccnc1NC(c1ccc(Cl)cc1)c1ccc2cccnc2c1O (stereo unspecified) | 3.6*
O=C(NNc1c(Cl)cccc1Cl)c1ccc(F)cc1F | -0.06
Cc1nn(CCC#N)c(C)c1Sc1ncccn1 | -2.6
CCOC(=O)c1c(NC(=S)N2CCCCC2)sc2c1CCN(C(=O)OCC)C2 | -2
Cn1c2c(c(=O)n(C)c1=O)CN(CCc1ccccc1)CN2 | -3.7
CN(C)CCCN1C(=O)C(=O)/C(=C(/O)c2ccc(Cl)cc2)C1c1ccc(F)cc1 (stereo unspecified) | 2.2
O=C(Nc1cc(C(F)(F)F)ccc1Cl)C(=S)N1CCOCC1 | -0.41
COC(=O)c1cn(C(=O)c2ccco2)c2ccccc12 | -0.78
Nc1nc(SCC(=O)NCCN2CCOCC2)nc2sc3c(c12)CCCC3 | 0.61
Cn1c2c(c3ccccc31)/C(=N/O)CCC2 | 3.9*
O=S(=O)(Nc1ccc2oc(-c3ccc(Cl)cc3)nc2c1)c1ccccc1 | 4*
COCCCNC(=S)N/N=C/c1cccc(OC)c1O | 4.2*
SMILES | Dicer processing
O=C(NC1CCCCC1)c1cnn2c1NC(c1ccc(Br)cc1)CC2C(F)(F)F (stereo unspecified) | 5.6*
C[n+]1c2ccccc2nc2ccc(NC3CCCCC3N)cc21 (stereo unspecified) | -3.6
O=C(NCc1ccco1)Oc1ccccc1 | 1.2
O=[N+]([O-])c1ccc2c3c(ccc(Br)c13)CC2 | 3.3*
O=C(Nc1nc2ccccc2n1CCN1CCOCC1)c1cccc([N+](=O)[O-])c1 | 0.22
COc1ccc(C2Nc3c(C)cccc3-c3cc(C)nn32)cc1 (stereo unspecified) | 0.76
N#CCCN(CN1C(=O)c2ccccc2C1=O)C1CCCCC1 | -0.62
CSC(=S)N(C)NC(=O)Nc1c(-c2c(Cl)cccc2Cl)noc1C | -0.93
CCCCOC(=O)CCc1nc2ccccc2[nH]c1=O | 0.6
CC(=O)Nc1c(C)cc(Cl)cc1Cl | -0.62
COc1ccc(Cl)cc1NC(=O)OCc1ccc(-c2cc(C(F)(F)F)cc(C(F)(F)F)c2)o1 | -0.4
CN(C)C(=O)COc1ccc2ccccc2c1 | -0.66
COC(=O)C1=C(C)NC(C)=C(C(=O)OC)C1c1ccccc1[N+](=O)[O-] | 11*
CCOC(=O)c1c(C)n(-c2ccc(Br)cc2)c2ccc(O)cc12 | -0.48
COC(=O)c1cc(C2C(C#N)=C(C)NC3=C2C(=O)CC(C)(C)C3)c(OC)cc1OC (stereo unspecified) | -0.56
Cc1c2c(=O)n(-c3nc4ccccc4s3)nc-2cc(O)n1CCc1cnc[nH]1 | 3.6*
COC(=O)c1cc(=O)n2c(c1C(=O)c1cccs1)SCC2 | 6.8*
CC(C)c1cc(Br)c(NC(=O)NCc2ccc3c(c2)OCO3)c(Br)c1 | 2.2
CC(C)(C)c1cc2nc(C(F)(F)F)cc(N/N=C/c3ccc(C(F)(F)F)cc3)n2n1 | -0.3
COc1cc(OC)c(C(F)(F)F)cc1NCN1C(=O)CCC1=O | 0.78
CCCCCCCn1c(SCC(N)=O)nc2c1c(=O)[nH]c(=O)n2C | 1.4
O=[N+]([O-])c1ccc(Oc2ccc(Cl)cc2)cc1C(F)(F)F | -0.38
CSC1=NCCN1CC(=O)c1ccc(C)cc1 | -1.8
C/C(=N\NS(=O)(=O)c1ccccc1)c1cc(-c2ccccc2)no1 | -0.73
O=C(NCC(c1ccccc1)c1c[nH]c2ccccc12)C(F)(F)F (stereo unspecified) | -0.74
SMILES | Dicer processing
CCN(CCS(=O)(=O)c1ccccc1)S(=O)(=O)c1ccc(Cl)cc1 | -4.4
CCOC(=O)Nc1c(C(=O)OCC)[nH]c2ccc(OC)cc12 | 5.2*
COC(=O)c1cc(=O)n2c(c1C(=O)c1ccc(Cl)cc1)SCC2 | 5.6*
N[C@@H](Cc1ccc([N+](=O)[O-])cc1)C(=O)O | -0.81
Cc1c(Cl)cccc1Nc1n[nH]c(=S)s1 | 0.45
C=CCNC(=S)NNC(=O)c1sc2nc(C)cc(C)c2c1N | 4.2*
O=C(Nc1ccc(OCc2ccccc2)cc1)N1CCCc2ccccc21 | 2.1
NC(=O)CN1C(=O)C(O)(CC(=O)c2ccc(F)cc2)c2ccccc21 (stereo unspecified) | -0.61
Cc1nn(C(=O)c2c(-c3c(Cl)cccc3Cl)noc2C)c(C)c1Br | 0.64
O=C(O)CCC(=O)Nc1cc2c(cc1Br)OCCO2 | 0.22
Cc1cccnc1Nc1nc(-c2cccnc2)cs1 | 1.2
N#C/C(=C\c1ccc(Cl)cc1Cl)C(N)=S | -0.55
CCOC(=O)CSC(=Nc1ccccc1)c1c(-c2c(Cl)cccc2Cl)noc1C | 0.93
C/C(=C\C(=O)c1cccc(Cl)c1F)N(C)C | 0.24
Cc1ccc(CSc2nc(C)cc(=O)[nH]2)cc1 | -1.6
Cc1ccc(S(=O)(=O)N(C(=O)C(C)C)c2ccc3oc(=O)sc3c2)cc1 | 1.7
O=C(NC(=S)N1CCCCC1)c1ccccc1 | 1.4
Cc1cc(NC(=O)COCC(=O)O)n(C)n1 | 1.1
Cc1nn(C)c(NCCCN(C)C)c1[N+](=O)[O-] | -0.93
O=C(NC1CCSC1=O)c1cccc(C(=O)NC2CCSC2=O)c1 (stereo unspecified) | 3*
Cc1ccc(S(=O)(=O)/C(C#N)=C/Nc2cc(C(F)(F)F)cc(C(F)(F)F)c2)cc1 | 3.7*
O=C(ON=C1CCCCCCCCCCC1)c1cccs1 | -0.67
O=C1/C(=C\c2ccccc2)N=C(c2ccccc2)N1c1ccccc1 | -0.09
CCN(CC)c1c([N+](=O)[O-])c(=O)sc2ccccc12 | -1.2
C/C(=C(/C#N)C(=O)Nc1ccc(F)cc1F)N(C)C | -0.22
